Experimental findings from publication PMC4552634, “A New Set of Chemical Starting Points with Plasmodium falciparum Transmission-Blocking Potential for Antimalarial Drug Discovery” (PLoS ONE, 2015) are described below.

Broadly, the % Inhibition is the change of the read-out against control, counted positive when it falls.

The campaign covered roughly 13,000 compounds. About 3,200 (25%) showed an effect of 50% or more. This is one part of the list.

The test system of this assay is P. falciparum stage V gametocytes. Further details: BacTiter-Glo ATP luminescence viability of purified stage V gametocytes in 384-well plates, per cent inhibition versus DMSO. Particulars: 48 h, 5 µM; inhibitor.
As to `Cc1cccc2nc(-c3ccc(-c4ccc(CN5CCCCC5)cc4)s3)[nH]c12.O=C(O)C(F)(F)F` [TCMDC-133902], the “% Inhibition” value is recorded as -19.5%.
Consider `CNC(=O)C1Cc2c([nH]c3c(C)cccc23)C2(N1)C(=O)Nc1ccc(OC(F)(F)F)cc12` (centres unmarked) [TCMDC-140663], for which the “% Inhibition” value is 46.7%.
The value for `Oc1ccc(CCNc2nc(NCCCOc3ccccc3-c3cccc(C(F)(F)F)c3)nc(N3CCNCC3)n2)cc1` [TCMDC-134134] was 10.32%; that for `Oc1ccc(CCNc2nc(NCc3ccccc3-c3ccc(F)cc3)nc(N3CCNCC3)n2)cc1` [TCMDC-133783] was 11.92%; that for `O=C(CCc1cnc[nH]1)Nc1ccc(-c2ccc(-c3nc4ccc(F)cc4[nH]3)cc2)cc1` [TCMDC-136776] was 4.733%.
`O=c1c2sc(-c3ccc(Cl)cc3)cc2ncn1Cc1ccc(OCCN2CCCC2)c2ccccc12` [TCMDC-135387]: the “% Inhibition” value stood at 24.51%.
For `C#CCOc1ccc(N2C(N)=NC(N)=NC2(C)C)cc1` [TCMDC-137471] the value was 11.38%; for `CCCCCCOc1ccc(N2C(N)=NC(N)=NC2(C)C)cc1` [TCMDC-137369], 25.73%.
For `NC1=NC2(CCCC2)N(c2ccc(Cl)cc2)C(N)=N1` [TCMDC-137719], the “% Inhibition” value is 0.5076%.
For `N#Cc1ccc(-c2ccc(C(=O)NCCCCN3CCC(c4cn(CCO)c5ccccc45)CC3)cc2)cc1` [TCMDC-138836], the “% Inhibition” value is -28.51%.
For the compound `O=C(NCCN1CCCC1)c1cccc(-c2ccc(-c3nc4ccc(F)cc4[nH]3)cc2)c1` [TCMDC-132325], the “% Inhibition” value came to -16.55%.
For `COc1ccc(-c2ccccc2OCCCNc2nc(NCCc3ccc(O)cc3)nc(N3CCNCC3)n2)cc1` [TCMDC-134136] the value was 51.13%.
As to `Cc1nc(NCCc2cnc[nH]2)cc(NCc2ccccc2)n1` [TCMDC-135164], the “% Inhibition” value is -1.635%.
The value for `O=C(N1CCN(c2ccc(C(F)(F)F)cc2[N+](=O)[O-])CC1)C(Cl)(Cl)Cl` [TCMDC-124371] was -2.22%; that for `CCCc1cc2c3c(N)nc(N)nc3ccc2n1CC` [TCMDC-137946] was 108%.
The value for `CCCC[C@@H](C(=O)NCCc1ccc(Cl)cc1)N1C(=O)CCC1C(=O)Nc1ccc(Cl)c(Cl)c1` (stereo partly drawn) [TCMDC-141410] was 67.56%.
With `Cc1cccc2[nH]c(-c3cccc(-c4ccc(NC(=O)c5cccnc5)cc4)c3)nc12` [TCMDC-136929], the “% Inhibition” value is given as -10.6%.
For `CC(C)(C)OC(=O)n1cc(C2CCN(CCCC34CCCc5cccc(c53)NC4=O)CC2)c2ccncc21` (stereo not drawn) [TCMDC-140392] the value was 2.693%.
The value for `COc1ccc(CC(=O)Nc2ccc(Nc3nc(C)cc(N4CCCC4)n3)cc2)cc1` [TCMDC-124966] was -9.476%; that for `CN(CCN1CCC(c2c[nH]c3ccccc23)CC1)C(=O)OCCCCCNC(=O)/C=C/c1ccc(Cl)c(Cl)c1` [TCMDC-139374] was -36.9%.
The value for `COc1cccc(C(=O)NCc2n[nH]c(=S)n2-c2ccc(Cl)c(Cl)c2)c1` [TCMDC-123816] was 81.2%; that for `CC(C)(CNCc1cc(Cl)cc(Cl)c1)c1nc(-c2ccc(Cl)c(O)c2)c(-c2ccnc(N)n2)[nH]1` [TCMDC-141164] was -8.339%.
Turning to `COc1cc2nc(NCCn3nc(C)cc3C)nc(NCCc3ccccc3)c2cc1OC` [TCMDC-135473], the “% Inhibition” value came out at 52.48%.
For `Cc1nc(/N=C(\N)NC(=O)NC2CCCCC2)nc2ccccc12` [TCMDC-123808] the value was 133.5%.
The value for `CCOC(=O)c1c(CNc2ccncc2)n(C)c2cc(Br)c(OC(C)=O)cc12` [TCMDC-125700] was -53.66%; that for `CCN(c1ccccc1)S(=O)(=O)c1ccc(OC)c(NC(=O)c2cccc(C(F)(F)F)c2)c1` [TCMDC-125343] was 14.96%.
The value for `C[C@@H](CC1CCCCC1)OC(=O)N(C)[C@@H]1CCN(C#N)C1` [TCMDC-138502] was 39.73%; that for `CC(=O)Nc1ccc(CN2CCC(CNC(=O)c3cc(-c4cccc(Cl)c4)cs3)C2)cc1` (stereo not drawn) [TCMDC-134457] was -3.132%; that for `CCN(C)CCCn1c(N(C)C)nc2cc(-n3cnc4cc(-c5ccc(Cl)cc5)sc4c3=O)ccc21` [TCMDC-138926] was -50.75%.
As for `Cc1cc(N)c2cc(NC(=O)c3cccc(C(=O)Nc4ccc5nc(C)cc(N)c5c4)c3)ccc2n1` [TCMDC-139410], the “% Inhibition” value was found to be 73.19%.
Take `N#Cc1ccc2c(c1)CCN(CCC1CCC(NC(=O)/C=C/c3cnc4ccccc4c3)CC1)CC2` (centres unmarked) [TCMDC-139662]: the “% Inhibition” value came out at -42.99%.
On to `CCCC(=O)NC(c1ccc(C(C)C)cc1)c1ccc2cccnc2c1O` (centres unmarked) [TCMDC-123884], for which the “% Inhibition” value is given as 62.61%.
`N#CCCN1CCN(Cc2cccc(-c3ccc(-c4nc5ccccc5[nH]4)cc3)c2)CC1` [TCMDC-133852]: the “% Inhibition” value came to -22.87%.
The value for `Cc1noc(C)c1-c1cccc(CNCc2ccc(-c3ccc(-c4nc5ccccc5[nH]4)s3)cc2)c1.O=C(O)C(F)(F)F` [TCMDC-133049] was 5.306%; that for `c1cc(-c2ccc(CNC3CC3)cc2)cc(-c2nc3ccccc3[nH]2)c1` [TCMDC-132538] was -44.27%; that for `COc1c(C2CCN(CCCCNC(=O)c3cc(-c4ccc(Cl)cc4)[nH]c3C)CC2)ccc2c1CCCC2` [TCMDC-135270] was 45.24%.
`O=C(NCCCCCN1CCC(c2c[nH]c3ccccc23)CC1)c1ccc(Cl)c(Cl)c1` [TCMDC-139112]: the “% Inhibition” value was -15.31%.
For the compound `CC(C)Cc1cn(-c2nc(-c3nc4ccccc4[nH]3)cs2)c2cc(Cl)ccc12` [TCMDC-132300], the “% Inhibition” value was -85.76%.
For `Nc1ccc(-c2cc(Cl)cc(Cl)c2)cc1-c1cc2ccccc2[nH]1` [TCMDC-139051] the value was -15.54%.
On to `Cc1cccc(CC(N)=NCCCCCCN=C(N)Cc2cccc(C)c2)c1` [TCMDC-138135], for which the “% Inhibition” value was -14.49%.
For `CCCCCn1c(Sc2ccc(C#N)c([N+](=O)[O-])c2)nnc1-c1cc(OC)cc(OC)c1` [TCMDC-135588], the “% Inhibition” value is given as -41.27%.
`Cc1cc2c(cc1C(F)(F)F)N(C(=O)Nc1cc(C(=O)NC3CCN(Cc4ccccc4)C3)cc(C(F)(F)F)c1)CC2` (stereo not drawn) [TCMDC-139921]: the “% Inhibition” value amounted to 12.41%.
For the compound `CCc1cccc(-n2nc(OCC(=O)NC3CCCC3)c3cccnc32)c1` [TCMDC-125160], the “% Inhibition” value was 5.355%.
For `CC(=O)Oc1cc(C)ccc1C1CCN(CCCCNC(=O)c2ccc(-c3ccc(C(F)(F)F)cc3)cc2)CC1` [TCMDC-138626] the value was 28.6%; for `COc1ccc(-c2cnn3ccc(Nc4cc(OC)c(OC)c(OC)c4)nc23)cc1OC` [TCMDC-134383], 101%; for `COc1ccc(-c2ccccc2CNc2nc(NCCc3ccc(O)cc3)nc(N3CCNCC3)n2)cc1` [TCMDC-133785], 16.29%.
The value for `Cc1cccc(CNc2nccc3[nH]c4ccccc4c23)c1` [TCMDC-136334] was -2.626%; that for `O=C(NCC1CC1)C1CCN(C(c2ccccc2)c2cc(F)cc(F)c2)CC1` (centres unmarked) [TCMDC-135513] was 62.39%; that for `OC(CNCCCc1ccccc1)c1cc(OCc2ccccc2)cc(OCc2ccccc2)c1` (centres unmarked) [TCMDC-132033] was 38.73%.
For `COc1ccc(CNCc2ccc(-c3ccc(-c4nc5cccc(C)c5[nH]4)cc3)cc2)cc1.O=C(O)C(F)(F)F` [TCMDC-132720], the “% Inhibition” value was -4.275%.
For `O=C(Nc1ccc(C(=O)N(Cc2ccc3c(c2)OCO3)C2CCCC2)cc1)c1cccs1` [TCMDC-125341] the value was 18.48%; for `CC(=O)Nc1nc(C(=O)Nc2ccc(-c3ccc(-c4nc5ccccc5[nH]4)cc3)cc2)cs1` [TCMDC-137128], -5.634%; for `CCn1ncc2c(N3CCCC3=O)cc(C(=O)N[C@@H](Cc3ccccc3)[C@H](O)CNC(C)(C)c3cccc(C(F)(F)F)c3)cc21` [TCMDC-135064], 21.85%.
For `CCN1C(c2ccc(Cl)cc2)C(CNCc2ccccc2O)CC1(C)CO` (centres unmarked) [TCMDC-124672], the “% Inhibition” value was -22.05%.
For `Cc1cccc(NC(=O)NC2CCN(CCCCCNC(=O)/C=C/c3ccc(Cl)c(Cl)c3)CC2)c1` [TCMDC-135702] the value was -17.93%; for `CCCCN1CCN(CC(O)CNC(=O)Nc2ccc(Cl)cc2)CC1` (stereo not drawn) [TCMDC-134646], 4.082%.
Consider `Cc1ccc(NC(=O)c2cc(Br)cc(N3CCC(N(C)C)CC3)c2)cc1F` [TCMDC-135144], for which the “% Inhibition” value is on record as -10.77%.
With `CN1CCC(Oc2ccc(CN3CC[C@H](NC(=O)c4ccc(F)c(F)c4)C3)c3ccccc23)C1` (stereo partly drawn) [TCMDC-135278], the “% Inhibition” value is on record as 72.64%.
`Cc1cc(C(=O)CSc2nc3ccccc3n2-c2ccccc2)c(C)n1C1CCS(=O)(=O)C1` (centres unmarked) [TCMDC-124855]: the “% Inhibition” value is -17.36%.
The value for `CCn1c(-c2nonc2N)nc2c(-c3cccc(NC(=O)Nc4ccc(Cl)cc4)c3)ncc(OCCCN)c21` [TCMDC-136152] was 102.5%; that for `Cc1cccc2nc(-c3ccc(-c4cccc(NC(=O)NCc5cccc(F)c5)c4)s3)[nH]c12` [TCMDC-133285] was -13.08%.
For `O=C(C=Cc1ccc(Cl)c(Cl)c1)NCCCCCN1CCCC(CCCNC(=O)c2ccc3c(c2)OCO3)C1` (stereo not drawn) [TCMDC-139580], the “% Inhibition” value was determined as 81.7%.
With `c1cc2nc(CCCCCc3nc4ccc(C5=N[C@@H]6CCCC[C@@H]6N5)cc4[nH]3)[nH]c2cc1C1=N[C@@H]2CCCC[C@@H]2N1` [TCMDC-137237], the “% Inhibition” value is listed as -19.86%.
The value for `CCCCCN1CCC(CNS(=O)(=O)c2ccc(C(=O)Nc3cccc(C(F)(F)F)c3)cc2)CC1` [TCMDC-132775] was -3.109%.
For `Cc1cccc2[nH]c(-c3cccc(-c4cccc(NC(=O)c5ccc(C(N)=O)cc5)c4)c3)nc12` [TCMDC-132192], the “% Inhibition” value is -7.489%.
